The values below come from PubChem BioAssay (NCI).

“And” between values parts separate entries of the source, which are not always exact repeats. Equal entries are not always repeated. This is part of a sample that, as a whole, favours compounds with a hit. Of some 79,000 tested, about 15% had one in any assay. Some structures have more than one record in an assay (separate samples or runs), and their calls can disagree. The source made the active and inactive calls. No stated cut-off is given here; in the data, active means growth inhibition above about 70%; inactive means the rest.

The first assay in a line: NCI Yeast Anticancer Drug Screen. Data for the mlh1 rad18 strain (AID 175). Conditions: S. cerevisiae mlh1 rad18 strain growth inhibition; at 50.0 µM (retest, dose inferred, filed as 5.0); stronger effect = higher value. In outline: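 Steps: expose repair-defective yeast to compound; measure growth; express inhibition against vehicle-treated controls.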
As to `CNC(=O)OCc1c(COC(=O)NC)c(C)n(-c2ccc(Cl)c(Cl)c2)c1C`, the growth inhibition was 98% (active). Still for that read-out and setting: to `COc1ccc2nc(N/N=C/c3sccc3C)cc(C)c2c1` belongs 83% (active); to `CCCCCCCCCCCC[N+](C)(C)Cc1ccccc1` (tested in a mixture with another compound), 100% (active); to `CC(C)c1ccc(O)c(=O)cc1`, 45% (inactive) and 43% (inactive) and -2% (inactive). As for `O=C(O)/C=C\C(=O)NNc1ccc(Br)cc1`, the growth inhibition was 98% (active). Still for that read-out and setting: to `S=c1[nH]nc(Cc2ccccc2)c(=S)[nH]1` belongs 60% (inactive). On the same count and under the same terms, to `COc1ccc2nc3cccc([N+](=O)[O-])c3c(NCCCO)c2c1` belongs 99% (active); to `CCN(CC)CCSc1c2ccccc2nc2cc(NCC(=O)Nc3ccccc3-c3ccccc3NC(=O)CNc3ccc4c(SCCN(CC)CC)c5ccccc5nc4c3)ccc12`, 98% (active); to `Cc1ccc(N(C=O)c2c([N+](=O)[O-])cc([N+](=O)[O-])c3c2=[N+]([O-])CN=3)cc1`, 98% (active).

With `Nc1ccccc1SSc1ccccc1N`, the growth inhibition was 99% (active) and 7% (inactive).

Regarding `COc1ccc(C(=O)OCCc2ccccc2)cc1`, the growth inhibition is 64% (inactive). With `COc1ccc(C(=O)NCCN(C)C)c2nc3ccccc3cc12`, the growth inhibition was 64% (inactive). For `NCC(O)CSCc1ccc(Cl)cc1` (configuration not stated), the growth inhibition was 18% (inactive). Same read-out and setting: to `O=c1[nH]c(=O)n(CCCO)cc1F` belongs 45% (inactive); to `CCCCCCCCCCCC[N+](C)(C)C`, 96% (active) and 95% (active) and 99% (active); to `COc1ccc(/C(=N/O)c2ccccc2C2=Nc3ccccc3C(NCc3ccccc3)O2)cc1C` (configuration not stated), 93% (active). As to `CCCC(=O)OC(OC(=O)CCC)c1ccc([N+](=O)[O-])o1`, the growth inhibition is 71% (active).

For the molecule `O=C(/C(=C/c1ccccc1)CBr)c1ccccc1`, the growth inhibition was 99% (active). Still for that read-out and setting: to `O=C(Cc1ccccc1F)NC1=C(Cl)C(=O)c2ccccc2C1=O` belongs 28% (inactive); to `Cc1cccc(N2CCN(C(=O)/C(=C/c3ccccc3)NC(=O)c3ccccc3)CC2)c1`, 64% (inactive); to `OCC(O)C(O)C(O)C(O)c1nc2ccccc2[nH]1` (configuration not stated), 5% (inactive) and 1% (inactive). As for `c1cc(Nc2ccc3c(c2)OCO3)c2cc(C3CCCCC3)ccc2n1`, the growth inhibition is 73% (active). The same measure, in the same setting: to `Cc1ccc2nc(N/N=C/c3ccc(C)s3)cc(C)c2c1` belongs 98% (active). In the case of `COc1cc(NCCCCCNC(C)C)c2ncccc2c1Cl`, the growth inhibition is 38% (inactive). On to `COc1cccc2c1C(=O)c1c(O)c3c(c(O)c1C2=O)CC(O)(C(=O)CO)CC3OC1CC(N)C(O)C(C)O1` (configuration not stated), for which the growth inhibition is -1% (inactive) and 3% (inactive) and 94% (active). For `COc1ccc2cc(CN3CCC(C4CCN(Cc5ccc6cc(OC)ccc6c5)CC4)CC3)ccc2c1`, the growth inhibition was 80% (active). As to `CC(=O)O/N=C/c1c2ccccc2cc2ccccc12`, the growth inhibition was 92% (active).

In the case of `CC[C@@]1(OC(=O)CN(C)C)C(=O)OCc2c1cc1n(c2=O)Cc2cc3ccccc3nc2-1`, the growth inhibition was 94% (active). For the molecule `CC1(C)CC(=O)C(C(CC(c2ccccc2)c2cc3c(cc2O)OCO3)C2=C(O)CC(C)(C)CC2=O)=C(O)C1` (configuration not stated), the growth inhibition is 97% (active). As to `CCCCCCC(CCl)c1sc(-c2csc(CCNC(=O)OC(C)(C)C)n2)nc1C(=O)OC` (configuration not stated), the growth inhibition is 88% (active). Take `CCOC(=O)C1=C(C)NC(C)=C(C(=O)OCC)C1c1cccc([N+](=O)[O-])c1`: the growth inhibition is 75% (active).

As for `COc1nc(N)c(N=CC(OC(C)=O)C(OC(C)=O)C(COC(C)=O)OC(C)=O)c(=O)n1C` (configuration not stated), the growth inhibition is 0% (inactive) and -18% (inactive) and -21% (inactive). Turning to `Cc1ccc2c(/C=C/c3ccc(N(C)C)cc3)ccnc2c1C`, the growth inhibition is 14% (inactive).

Consider `Cc1cc(SC#N)ccc1O`, for which the growth inhibition is 95% (active) and 87% (active). In the case of `O=C1C(Br)=CC(Br)(Br)C=C1Br`, the growth inhibition was 100% (active).

Staying with this assay, now noted: S. cerevisiae mlh1 rad18 strain growth inhibition; at 50.0 µM; stronger effect = higher value.
For `CNC(=O)OCc1c(COC(=O)NC)c(C)n(-c2ccc(Cl)c(Cl)c2)c1C`, the growth inhibition is 92.3% (active). Same read-out and setting: to `COc1ccc2nc(N/N=C/c3sccc3C)cc(C)c2c1` belongs 87.8% (active). Consider `CCCCCCCCCCCC[N+](C)(C)Cc1ccccc1` (tested in a mixture with another compound), for which the growth inhibition was 99.5% (active) and 98.9% (active). On the same count and under the same terms, to `CC(C)c1ccc(O)c(=O)cc1` belongs 91.2% (active) and 92.4% (active) and 92.1% (active); to `O=C(O)/C=C\C(=O)NNc1ccc(Br)cc1`, 98.3% (active).

For `S=c1[nH]nc(Cc2ccccc2)c(=S)[nH]1`, the growth inhibition is 75.2% (active). Turning to `COc1ccc2nc3cccc([N+](=O)[O-])c3c(NCCCO)c2c1`, the growth inhibition was 81.8% (active). With `CCN(CC)CCSc1c2ccccc2nc2cc(NCC(=O)Nc3ccccc3-c3ccccc3NC(=O)CNc3ccc4c(SCCN(CC)CC)c5ccccc5nc4c3)ccc12`, the growth inhibition is 89% (active). With `Cc1ccc(N(C=O)c2c([N+](=O)[O-])cc([N+](=O)[O-])c3c2=[N+]([O-])CN=3)cc1`, the growth inhibition is 41.3% (inactive). Same read-out and setting: to `Nc1ccccc1SSc1ccccc1N` belongs 99.3% (active) and 99% (active).

Consider `COc1ccc(C(=O)OCCc2ccccc2)cc1`, for which the growth inhibition is -16.4% (inactive). As to `COc1ccc(C(=O)NCCN(C)C)c2nc3ccccc3cc12`, the growth inhibition is 19.6% (inactive). On the same count and under the same terms, then `NCC(O)CSCc1ccc(Cl)cc1` (configuration not stated), with 82.8% (active); and `O=c1[nH]c(=O)n(CCCO)cc1F`, with -41.3% (inactive); and `CCCCCCCCCCCC[N+](C)(C)C`, with 83.3% (active) and 91% (active) and 80.5% (active). As to `COc1ccc(/C(=N/O)c2ccccc2C2=Nc3ccccc3C(NCc3ccccc3)O2)cc1C` (configuration not stated), the growth inhibition is 94.2% (active).

Consider `CCCC(=O)OC(OC(=O)CCC)c1ccc([N+](=O)[O-])o1`, for which the growth inhibition is 35.1% (inactive). For `O=C(/C(=C/c1ccccc1)CBr)c1ccccc1`, the growth inhibition was 74.5% (active) and 90.6% (active).

Take `O=C(Cc1ccccc1F)NC1=C(Cl)C(=O)c2ccccc2C1=O`: the growth inhibition is -1.75% (inactive). `Cc1cccc(N2CCN(C(=O)/C(=C/c3ccccc3)NC(=O)c3ccccc3)CC2)c1`: the growth inhibition was 25.9% (inactive). Take `c1cc(Nc2ccc3c(c2)OCO3)c2cc(C3CCCCC3)ccc2n1`: the growth inhibition is 99.5% (active). Turning to `Cc1ccc2nc(N/N=C/c3ccc(C)s3)cc(C)c2c1`, the growth inhibition is 91.2% (active). Consider `COc1cc(NCCCCCNC(C)C)c2ncccc2c1Cl`, for which the growth inhibition is 56.8% (inactive). With `COc1ccc2cc(CN3CCC(C4CCN(Cc5ccc6cc(OC)ccc6c5)CC4)CC3)ccc2c1`, the growth inhibition is -19.2% (inactive). In the case of `CC(=O)O/N=C/c1c2ccccc2cc2ccccc12`, the growth inhibition was 33% (inactive). For the molecule `CC[C@@]1(OC(=O)CN(C)C)C(=O)OCc2c1cc1n(c2=O)Cc2cc3ccccc3nc2-1`, the growth inhibition was 97.2% (active). As to `CC1(C)CC(=O)C(C(CC(c2ccccc2)c2cc3c(cc2O)OCO3)C2=C(O)CC(C)(C)CC2=O)=C(O)C1` (configuration not stated), the growth inhibition is 95.6% (active).

Take `CCCCCCC(CCl)c1sc(-c2csc(CCNC(=O)OC(C)(C)C)n2)nc1C(=O)OC` (configuration not stated): the growth inhibition is 43.5% (inactive). Same read-out and setting: then `CCOC(=O)C1=C(C)NC(C)=C(C(=O)OCC)C1c1cccc([N+](=O)[O-])c1`, with 90.7% (active); and `Cc1ccc2c(/C=C/c3ccc(N(C)C)cc3)ccnc2c1C`, with 81.8% (active). Turning to `Cc1cc(SC#N)ccc1O`, the growth inhibition was 96.4% (active) and 86.3% (active) and 95.6% (active).

Regarding `O=C1C(Br)=CC(Br)(Br)C=C1Br`, the growth inhibition is 90.6% (active).
